# Compound activity as filed in PubChem.
# Rv3671c inh = Rv3671c serine protease inhibitors, primary screen, biochemical, fluorescence polarization, M. tuberculosis H37Rv; P9WHR9; inhibition, % at 5.96 µM; hit rate 0.048% among 320,000; AID 2606, 2010; in the data active = inhibition above about 38%;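 also: extracellular domain of Rv3671c used as enzyme; 0% = enzyme with DMSO and 100% = no enzyme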
# Mtb UGM inh = M. tuberculosis UGM enzyme inhibitors, primary screen, biochemical, fluorescence polarization, single point; hit rate 0.06% among 320,000; AID 504406, 2011; purified UGM, fluorescence polarization probe displacement; UDP-galactopyranose mutase (Mycobacterium tuberculosis (strain ATCC 25618 / H37Rv)), …; inhibition, % at 10 µM; in the data active = inhibition above about 10%, passing the limit was not always enough; inconclusive = no clear call, values can overlap the other calls
# Target sequence (P9WIQ1 whole entry, looked up): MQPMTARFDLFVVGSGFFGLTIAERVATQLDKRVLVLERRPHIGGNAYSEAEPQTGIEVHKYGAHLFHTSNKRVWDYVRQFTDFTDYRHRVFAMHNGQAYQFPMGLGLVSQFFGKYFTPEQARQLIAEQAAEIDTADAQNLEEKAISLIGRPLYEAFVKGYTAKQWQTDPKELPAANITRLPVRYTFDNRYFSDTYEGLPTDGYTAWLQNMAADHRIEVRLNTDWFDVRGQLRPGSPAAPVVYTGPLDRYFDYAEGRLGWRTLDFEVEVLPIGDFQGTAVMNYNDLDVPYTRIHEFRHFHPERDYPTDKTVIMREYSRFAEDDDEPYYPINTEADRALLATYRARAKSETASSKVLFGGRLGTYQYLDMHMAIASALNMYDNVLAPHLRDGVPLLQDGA
# FBA Mtb inh = Mtb FBA enzyme inhibitors, primary screen, biochemical, fluorescence, strain H37Rv. purified M. tuberculosis FBA, fluorescence read-out. inhibition, % at 1 µM. hit rate 2.3% among 360,000. AID 588726, 2011; in the data active = inhibition above about 27%;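 also: 0% = vehicle and 100% = reference inhibitor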
# Mtb bLac sens = beta-lactam sensitization of Mtb H37Rv, H37Rv. M. tuberculosis H37Rv growth with meropenem, percent inhibition. hit rate 0.27% among 330,000. inhibition, % at 25 µM;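 also: growth measured after seven days incubation then overnight dye step; 0% = bacteria only wells and 100% = bacteria with antibiotic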
# RecA splice inh = Mtb RecA intein splicing inhibitors, primary screen, biochemical, fluorescence, HTS | Protein RecA (Mycobacterium tuberculosis (strain ATCC 25618 / H37Rv)), P9WHJ3 | cell-free RecA intein splicing | inhibition, % (test concentration not listed) | hit rate 0.75% among 290,000; in the data active = inhibition above about 30%; inconclusive = no clear call, values can overlap the other calls;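 also: 0% = vehicle wells and 100% = reference inhibitor control wells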
# GDH-TPI counter-1 = GDH-TPI coupling enzyme inhibitors, primary screen, artefact control for M. tuberculosis FBA inhibitor project, biochemical, absorbance, full deck; inhibition, % at 4.8 µM; GDH-TPI coupled enzyme counterscreen, NADH absorbance; AID 588335, 2011; hit rate 1.2% among 360,000; in the data active = inhibition above about 30%;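 also: 0% = DMSO wells and 100% = wells lacking the enzyme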
# Mtb FBA confirm = M. tuberculosis aldolase blockers, biochemical, fluorescence, strain H37Rv, confirmation. shares compounds with FBA Mtb inh. purified M. tuberculosis FBA, fluorescence read-out. inhibition, % at 1 µM. hit rate 78% among 5,600. AID 651616, 2012; in the data active = inhibition above about 27%;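 also: 0% = vehicle wells and 100% = reference inhibitor wells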
# GDH-TPI counter-2 = GDH-TPI coupling enzyme inhibitors, artefact control for M. tuberculosis FBA inhibitor project, biochemical, fluorescence, high throughput; shares compounds with FBA Mtb inh; GDH-TPI coupled enzyme counterscreen; inhibition, % at 1 µM; hit rate 81% among 5,600; AID 652141, 2013; in the data active = inhibition above about 10%
# GDH-TPI dose = GDH-TPI coupling enzyme inhibitors, dose response, artefact control for M. tuberculosis FBA inhibitor project, biochemical, fluorescence, IC50; hit rate 79% among 170; shares compounds with FBA Mtb inh; GDH-TPI coupled enzyme assay, artifact counterscreen; AID 652145, 2013; IC50, µM
# Numbers without * were called inactive; ? = inconclusive; . = no result shown; + = active, no number. A selection: hits, their analogues and other compounds. The true share with any hit is near 4%. Unless noted, no rule for the calls is given here.
SMILES,Rv3671c inh,Mtb UGM inh,FBA Mtb inh,Mtb bLac sens,RecA splice inh,GDH-TPI counter-1,Mtb FBA confirm,GDH-TPI counter-2,others
CCOC(=O)C1CCCN(C(=O)c2cc(C#N)cs2)CC1 (stereo not given),.,.,2,.,.,8,.,.,
O=C(Cc1cccc2ccccc12)Nc1ccc(-c2cc3ccccc3oc2=O)cc1,-23,1,53*,0,-14,22,75*,49*,
CCOC(=O)/C=C/[C@H]1CCc2cccc(Cl)c2O1,-3,2,67*,22,.,-4,9,7,
COc1ccccc1-c1nnc(Nc2nc3c(OC)cccc3s2)o1,3,0,33*,8,1,43*,40*,41*,
Nc1ccc2oc3ccccc3c2c1,2,.,27*,3,4,5,2,-9,
Cc1cccc(-c2nc3ccc(C(=O)N4CCC5(CC4)OCCO5)cc3nc2-c2cccc(C)c2)c1,0,0,43*,72,11,16,117*,79*,
COc1cccc(C2C(C#N)=C(C)NC3=C2C(=O)CC(C)(C)C3)c1 (stereo not given),-3,-2,93*,1,-14,7,+,183*,
Cc1cccn2c(=O)c3cc(C(=O)N4CCN(Cc5ccccc5)CC4)sc3nc12,4,0,57*,-2,.,13,-2,-3,
O=C(COC(=O)Cc1ccccc1F)NCCNC(=O)COC(=O)Cc1ccccc1F,0,-2,-3,0,3,-8,.,.,
CCOc1ccc2c(=O)c(Oc3ccccc3)c(C)oc2c1,-7,-2,3,-10,1,10,.,.,
CN1CC=C2C(C#N)=C(N)C(C#N)(C#N)[C@H](c3cccc(Cl)c3)C2C1 (stereo not given in full),4,-1,28*,-10,-40,12,9,0,
COc1ccc(C2C3=C(CCCC3=O)Nc3c(-c4ccccc4)c(C)nn32)cc1 (stereo not given),-2,2,97*,-4,-3,45*,169*,135*,
COCc1cc(C)nc(N2CCOCC2)c1C#N,1,1,32*,2,1,6,37*,37*,
COc1cccc(/C=N/NC(=O)CN(C)S(=O)(=O)c2ccccc2)c1OC,11,-2,21,-7,.,5,.,.,
CCOC(=O)Nc1ccc(Oc2ccccc2)cc1,6,-2,5,81,11,-14,.,.,
O=c1oc2ccc3ccccc3c2cc1-c1nnc(-c2cccs2)o1,-1,.,30*,100,-192,5,115*,84*,
Cn1c2ccc(F)cc2c2ncn(CC3CCCO3)c(=O)c21 (stereo not given),-2,0,27*,0,-1,17,176*,180*,
Cc1cc(=O)oc2cc(OCC(=O)N3CCC(C(=O)O)(c4ccccc4)CC3)ccc12,9,-1,28*,-6,1,13,19,26*,
CCOC(=O)Nc1nc(-c2ccc(F)cc2F)cs1,-7,0,-4,2,3,-3,.,.,
COc1ccc(C2NC(=O)c3ccccc3N2)c(OC)c1OC (stereo not given),.,.,77*,.,.,0,75*,65*,
Cc1cccn2c(=O)c3cc(S(=O)(=O)c4ccccc4)c(=N)n(CC4CCCO4)c3nc12 (stereo not given),2,0,.,0,-242,.,.,.,
CCN1CCN(c2cc(C)c3cc(NC(=S)N4CCOCC4)ccc3n2)CC1,2,-4,22,-6,-7,13,.,.,
O=C(Nc1nnc(-c2ccncc2)s1)C1CCCO1 (stereo not given),-1,0,82*,-4,2,26,15,-6,GDH-TPI dose=2*
CC(/C=N/NC(=O)c1ccc(Br)cc1)=C\c1ccccc1,-13,2,0,11,-2,19,.,.,
CC(C)CN1CCC(=O)N([C@H](CO)Cc2ccccc2)CC1,9,0,7,-13,-4,4,.,.,
SMILES,Rv3671c inh,Mtb UGM inh,FBA Mtb inh,Mtb bLac sens,RecA splice inh,GDH-TPI counter-1,Mtb FBA confirm,GDH-TPI counter-2,others
Cc1c(NC(=O)COc2cccc(Br)c2)c(=O)n(-c2ccccc2)n1C,1,-1,2,-2,.,4,.,.,
Cc1ccc(C)c(NC(=O)CN(C)C(=O)c2cc3ccccc3oc2=O)c1,-2,1,6,-1,.,19,.,.,
O=C1c2cccc3cccc(c23)C(=O)N1Cc1ccccn1,.,.,32*,.,.,17,61*,37*,
CCOCCCNC(=O)c1cc2c(=O)[nH]c3ccccc3c2s1,-5,-1,71*,0,3,11,+,+,
COCc1cc(C)nc(SC)c1C#N,-6,-1,1,-6,1,9,.,.,
CC1CCN(S(=O)(=O)c2ccc(NN=C(C#N)C#N)cc2)CC1,-36,.,.,-1,.,.,.,.,
C=CCOc1ccc(-c2n[nH]c(=S)o2)cc1,3,4,35*,13,-4,4,87*,76*,
Cc1cc(OCC(=O)N2CCC(C(N)=O)CC2)c2c(C)cc(=O)oc2c1,-6,3,33*,8,-1,9,17,15*,
CC(C)c1cc(NCCCN2CCOCC2)n2c(nc3ccccc32)c1C#N,-14,0,51*,1,-40,6,169*,129*,
CCC(C)Sc1ccc([C@H]2N[C@@](C)(C(=O)OC)[C@H]3C(=O)N(C)C(=O)[C@@H]23)cc1 (stereo not given in full),6,-1,2,3,.,6,.,.,
Cc1c(CC(=O)NCCC(C)C)c(=O)oc2cc3c(cc12)CCC(C)(C)O3,6,1,42*,-2,-1,6,90*,71*,
